# Measured values taken from the supplement of paper PMC10849652.
# Of roughly 7,900 targets only a part is listed; those with a hit were picked by preference. About 0.6% of all pairs of compound and target were hits. A number with no mark means an inactive call.
# Assays:
# Assay in all cases: log2 fold change, soluble protein after heating vs DMSO (PISA); higher = thermal stabilisation; K562 cells, 10 uM, 30 min; active = over 0.2 and 3.5 SD of the protein, either way, in both replicates (recomputed)
# dasatinib = compound: Cc1nc(Nc2ncc(C(=O)Nc3c(C)cccc3Cl)s2)cc(N2CCN(CCO)CC2)n1 [dasatinib]
# How it was run: (§1)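 Values are thermal stability changes relative to control samples and are taken from duplicates. They are stated as log2 fold changes. Before quantification by TMTpro 16plex LC-MS/MS with equalised channel sums, K562 cells at 2×10^6 cells/mL were treated with 10 μM compound for 30 min, heated in aliquots for 3 min across 48°C-58°C, pooled, extracted in PBS with 0.5% NP-40 at 4°C, and centrifuged at 21,000xg for 90 min to give the soluble supernatant.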
# [1] = compound: Cn1cc(-c2ccc3c(c2)CCN3C(=O)Cc2cccc(C(F)(F)F)c2)c2c(N)ncnc21
# How it was run: as §1
# [2] = compound: Cn1cc(-c2ccc3nnc(C(F)(F)c4ccc5ncccc5c4)n3n2)cn1
# How it was run: as §1
# [3] = compound: NC(=O)c1cnc(N[C@@H]2CCCC[C@@H]2N)nc1Nc1cccc(-n2nccn2)c1
# How it was run: as §1
# bafetinib = compound: Cc1ccc(NC(=O)c2ccc(CN3CC[C@H](N(C)C)C3)c(C(F)(F)F)c2)cc1Nc1nccc(-c2cncnc2)n1 [bafetinib]
# How it was run: as §1
# [4] = compound: Cc1cccc(CC(=O)N2CCc3c2ccc(-c2cn(C)c4ncnc(N)c24)c3F)n1
# How it was run: as §1
# tipifarnib = compound: Cn1cncc1[C@@](N)(c1ccc(Cl)cc1)c1ccc2c(c1)c(-c1cccc(Cl)c1)cc(=O)n2C [tipifarnib]
# How it was run: as §1
# vorinostat = compound: O=C(CCCCCCC(=O)Nc1ccccc1)NO [vorinostat]
# How it was run: as §1
# citarinostat = compound: O=C(CCCCCCNC(=O)c1cnc(N(c2ccccc2)c2ccccc2Cl)nc1)NO [citarinostat]
# How it was run: as §1
# [5] = compound: c1cc(OCCN2CCCCC2)cc(-c2n[nH]c3ccc(-c4nnc[nH]4)cc23)c1
# How it was run: as §1
# [6] = compound: NC(=O)Nc1cc(-c2cccc(F)c2)sc1C(=O)N[C@H]1CCCNC1
# How it was run: as §1
# entinostat = compound: Nc1ccccc1NC(=O)c1ccc(CNC(=O)OCc2cccnc2)cc1 [entinostat]
# How it was run: as §1
# [7] = compound: NCC(=O)Nc1ccc(-n2nc(C(F)(F)F)cc2-c2ccc3c(ccc4ccccc43)c2)cc1
# How it was run: as §1
# [8] = compound: O=C1NC(=O)C(c2cnc3ccccn23)=C1c1cn2c3c(cc(F)cc13)CN(C(=O)N1CCCCC1)CC2
# How it was run: as §1
# nilotinib = compound: Cc1cn(-c2cc(NC(=O)c3ccc(C)c(Nc4nccc(-c5cccnc5)n4)c3)cc(C(F)(F)F)c2)cn1 [nilotinib]
# How it was run: as §1
# [9] = compound: Cc1nc(Nc2n[nH]c3c2CN(C(=O)N[C@H](CN(C)C)c2ccccc2)C3(C)C)c2sccc2n1
# How it was run: as §1
# [10] = compound: Cc1ncc(-c2ccnc(Nc3ccc(S(C)(=O)=O)cc3)n2)n1C(C)C
# How it was run: as §1
# mubritinib = compound: FC(F)(F)c1ccc(/C=C/c2nc(COc3ccc(CCCCn4ccnn4)cc3)co2)cc1 [mubritinib]
# How it was run: as §1
# [11] = compound: NC1(c2ccc(-c3nc4ccn5c(=O)[nH]nc5c4cc3-c3ccccc3)cc2)CCC1
# How it was run: as §1
# silmitasertib = compound: O=C(O)c1ccc2c(c1)nc(Nc1cccc(Cl)c1)c1ccncc12 [silmitasertib]
# How it was run: as §1
# Sequence of UniProt P17936 (P17936 whole entry, looked up): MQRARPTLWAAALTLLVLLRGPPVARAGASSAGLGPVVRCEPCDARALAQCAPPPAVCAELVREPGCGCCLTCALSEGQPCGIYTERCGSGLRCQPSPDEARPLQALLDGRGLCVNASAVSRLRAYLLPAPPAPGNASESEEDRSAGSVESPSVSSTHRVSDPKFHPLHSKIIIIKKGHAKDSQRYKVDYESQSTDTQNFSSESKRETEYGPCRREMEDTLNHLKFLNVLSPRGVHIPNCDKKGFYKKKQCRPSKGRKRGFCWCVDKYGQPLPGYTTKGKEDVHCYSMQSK
# Sequence of UniProt Q92585 (Q92585 whole entry, looked up): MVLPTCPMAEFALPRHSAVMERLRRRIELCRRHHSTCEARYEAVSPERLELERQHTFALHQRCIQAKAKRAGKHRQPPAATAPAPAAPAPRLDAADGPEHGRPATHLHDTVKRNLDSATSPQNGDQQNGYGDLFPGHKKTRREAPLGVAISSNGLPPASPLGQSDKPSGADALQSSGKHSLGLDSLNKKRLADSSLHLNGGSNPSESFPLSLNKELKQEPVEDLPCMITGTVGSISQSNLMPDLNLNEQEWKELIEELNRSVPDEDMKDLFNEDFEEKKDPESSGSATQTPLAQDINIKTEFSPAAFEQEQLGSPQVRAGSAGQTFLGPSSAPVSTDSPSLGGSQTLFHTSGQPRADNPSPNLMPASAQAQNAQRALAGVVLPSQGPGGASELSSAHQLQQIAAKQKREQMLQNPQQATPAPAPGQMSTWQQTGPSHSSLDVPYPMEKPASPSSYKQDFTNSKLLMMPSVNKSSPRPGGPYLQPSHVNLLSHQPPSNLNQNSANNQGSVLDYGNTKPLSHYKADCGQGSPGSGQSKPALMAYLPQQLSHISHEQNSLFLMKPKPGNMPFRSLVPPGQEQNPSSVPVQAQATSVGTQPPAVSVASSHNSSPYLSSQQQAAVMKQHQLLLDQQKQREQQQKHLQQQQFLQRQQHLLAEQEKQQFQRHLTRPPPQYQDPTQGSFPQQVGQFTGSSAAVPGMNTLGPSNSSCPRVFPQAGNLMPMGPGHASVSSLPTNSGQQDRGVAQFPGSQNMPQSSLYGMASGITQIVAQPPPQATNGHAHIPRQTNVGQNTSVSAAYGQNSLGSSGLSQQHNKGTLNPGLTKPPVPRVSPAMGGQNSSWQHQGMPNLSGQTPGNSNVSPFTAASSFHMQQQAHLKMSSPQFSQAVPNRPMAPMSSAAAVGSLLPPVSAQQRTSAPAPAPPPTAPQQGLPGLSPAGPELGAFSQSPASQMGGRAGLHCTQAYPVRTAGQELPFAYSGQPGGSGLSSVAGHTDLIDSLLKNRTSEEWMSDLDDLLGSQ
# Sequence of UniProt Q9NQR1 (Q9NQR1 whole entry, looked up): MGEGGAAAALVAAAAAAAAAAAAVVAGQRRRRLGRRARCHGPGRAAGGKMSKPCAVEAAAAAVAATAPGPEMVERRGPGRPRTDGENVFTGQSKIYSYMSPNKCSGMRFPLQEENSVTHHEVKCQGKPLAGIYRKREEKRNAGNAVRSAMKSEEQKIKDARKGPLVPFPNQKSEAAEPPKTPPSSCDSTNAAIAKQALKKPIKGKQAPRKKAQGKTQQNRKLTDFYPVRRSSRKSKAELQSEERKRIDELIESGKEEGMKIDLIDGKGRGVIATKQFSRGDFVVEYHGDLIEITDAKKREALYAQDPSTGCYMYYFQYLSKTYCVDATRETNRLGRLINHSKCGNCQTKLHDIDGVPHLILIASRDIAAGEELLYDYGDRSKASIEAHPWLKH
# Sequence of UniProt O15243 (O15243 whole entry, looked up): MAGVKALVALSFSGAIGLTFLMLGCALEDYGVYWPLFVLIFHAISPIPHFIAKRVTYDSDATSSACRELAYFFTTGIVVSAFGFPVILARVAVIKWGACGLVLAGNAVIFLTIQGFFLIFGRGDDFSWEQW
# Sequence of UniProt P28300 (P28300 whole entry, looked up): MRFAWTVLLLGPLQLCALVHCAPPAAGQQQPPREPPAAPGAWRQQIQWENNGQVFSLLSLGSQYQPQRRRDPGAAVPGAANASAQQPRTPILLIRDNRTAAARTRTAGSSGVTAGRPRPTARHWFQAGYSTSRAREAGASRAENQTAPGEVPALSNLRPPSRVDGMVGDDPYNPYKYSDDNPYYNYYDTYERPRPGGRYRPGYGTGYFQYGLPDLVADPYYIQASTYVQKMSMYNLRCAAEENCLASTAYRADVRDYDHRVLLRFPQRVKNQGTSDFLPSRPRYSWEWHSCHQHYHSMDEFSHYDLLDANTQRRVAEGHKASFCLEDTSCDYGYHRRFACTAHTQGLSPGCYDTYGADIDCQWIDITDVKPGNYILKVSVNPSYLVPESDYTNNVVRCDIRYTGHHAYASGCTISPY
# Sequence of UniProt Q86X29 (Q86X29 whole entry, looked up): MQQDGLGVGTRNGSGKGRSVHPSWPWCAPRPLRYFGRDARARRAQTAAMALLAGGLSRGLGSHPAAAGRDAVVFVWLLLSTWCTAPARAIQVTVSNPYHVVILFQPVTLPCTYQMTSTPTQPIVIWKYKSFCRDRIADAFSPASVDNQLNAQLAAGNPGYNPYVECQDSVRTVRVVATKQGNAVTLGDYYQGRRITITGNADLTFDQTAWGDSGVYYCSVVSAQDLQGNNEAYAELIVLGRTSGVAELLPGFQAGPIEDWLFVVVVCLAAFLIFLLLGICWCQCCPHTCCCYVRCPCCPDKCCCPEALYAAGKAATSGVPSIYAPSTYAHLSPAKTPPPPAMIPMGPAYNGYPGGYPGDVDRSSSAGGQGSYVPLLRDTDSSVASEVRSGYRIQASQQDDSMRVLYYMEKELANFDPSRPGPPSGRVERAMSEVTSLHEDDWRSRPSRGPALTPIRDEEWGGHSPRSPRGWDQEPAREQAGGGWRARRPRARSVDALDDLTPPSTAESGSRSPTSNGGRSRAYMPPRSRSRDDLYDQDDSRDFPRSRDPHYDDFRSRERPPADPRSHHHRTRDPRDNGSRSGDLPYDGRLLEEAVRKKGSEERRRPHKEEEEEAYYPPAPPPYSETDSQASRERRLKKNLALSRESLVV
# Sequence of UniProt Q2M2Z5 (Q2M2Z5 whole entry, looked up): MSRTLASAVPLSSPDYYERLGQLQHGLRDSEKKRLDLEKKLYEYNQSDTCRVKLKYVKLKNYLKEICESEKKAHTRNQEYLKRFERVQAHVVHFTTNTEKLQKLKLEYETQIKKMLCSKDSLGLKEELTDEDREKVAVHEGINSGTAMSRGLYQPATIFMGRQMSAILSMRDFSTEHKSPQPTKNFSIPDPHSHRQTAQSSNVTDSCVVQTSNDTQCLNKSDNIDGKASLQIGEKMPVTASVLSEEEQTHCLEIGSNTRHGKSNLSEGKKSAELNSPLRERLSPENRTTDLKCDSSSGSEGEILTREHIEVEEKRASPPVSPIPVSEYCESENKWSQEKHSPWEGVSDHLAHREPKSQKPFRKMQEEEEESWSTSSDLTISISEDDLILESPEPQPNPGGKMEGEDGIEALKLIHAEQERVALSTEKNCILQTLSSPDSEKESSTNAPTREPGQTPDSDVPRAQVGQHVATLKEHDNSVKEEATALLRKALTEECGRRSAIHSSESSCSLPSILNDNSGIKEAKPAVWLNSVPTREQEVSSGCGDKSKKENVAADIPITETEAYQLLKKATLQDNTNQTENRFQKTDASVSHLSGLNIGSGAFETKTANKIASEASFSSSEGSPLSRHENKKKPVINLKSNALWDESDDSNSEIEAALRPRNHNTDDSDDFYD
# Sequence of UniProt Q32MZ4 (Q32MZ4 whole entry, looked up): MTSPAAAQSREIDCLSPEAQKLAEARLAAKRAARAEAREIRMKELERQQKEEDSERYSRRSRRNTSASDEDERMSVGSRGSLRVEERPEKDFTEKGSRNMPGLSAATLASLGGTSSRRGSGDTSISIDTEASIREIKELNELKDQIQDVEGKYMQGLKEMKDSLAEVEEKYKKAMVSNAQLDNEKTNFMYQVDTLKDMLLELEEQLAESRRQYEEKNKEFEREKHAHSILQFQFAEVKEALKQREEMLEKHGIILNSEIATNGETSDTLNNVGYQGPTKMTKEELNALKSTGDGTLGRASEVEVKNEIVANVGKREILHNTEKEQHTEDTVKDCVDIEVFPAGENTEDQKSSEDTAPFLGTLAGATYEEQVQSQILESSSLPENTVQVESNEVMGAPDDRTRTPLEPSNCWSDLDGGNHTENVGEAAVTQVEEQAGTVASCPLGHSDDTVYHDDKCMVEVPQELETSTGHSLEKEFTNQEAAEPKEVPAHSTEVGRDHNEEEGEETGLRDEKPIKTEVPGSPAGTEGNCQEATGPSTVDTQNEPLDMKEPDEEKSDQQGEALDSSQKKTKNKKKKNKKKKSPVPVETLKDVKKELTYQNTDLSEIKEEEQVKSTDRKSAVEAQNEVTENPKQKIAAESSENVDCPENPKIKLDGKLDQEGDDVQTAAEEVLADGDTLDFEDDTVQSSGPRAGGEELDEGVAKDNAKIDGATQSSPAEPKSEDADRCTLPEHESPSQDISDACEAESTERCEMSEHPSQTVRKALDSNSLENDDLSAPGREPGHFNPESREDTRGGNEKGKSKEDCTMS
# Sequence of UniProt Q13163 (Q13163 whole entry, looked up): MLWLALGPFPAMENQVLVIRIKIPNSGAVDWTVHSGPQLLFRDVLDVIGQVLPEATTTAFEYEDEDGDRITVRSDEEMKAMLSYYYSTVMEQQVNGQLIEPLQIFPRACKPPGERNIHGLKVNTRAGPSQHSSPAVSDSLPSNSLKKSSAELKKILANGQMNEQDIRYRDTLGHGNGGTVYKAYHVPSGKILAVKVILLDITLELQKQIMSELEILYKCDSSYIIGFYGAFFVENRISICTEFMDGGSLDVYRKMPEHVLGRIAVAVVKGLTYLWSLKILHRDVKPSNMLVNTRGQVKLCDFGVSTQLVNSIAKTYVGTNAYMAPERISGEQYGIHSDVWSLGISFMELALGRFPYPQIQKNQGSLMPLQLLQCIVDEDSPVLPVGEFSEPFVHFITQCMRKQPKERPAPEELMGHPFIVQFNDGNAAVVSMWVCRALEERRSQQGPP
target,measurement,setting,value
MAP2K5 (UniProt Q13163),log2 fold change,dasatinib,0.063
same,log2 fold change,[1],0.06
same,log2 fold change,[2],0
same,log2 fold change,[3],-0.025
IPP (UniProt Q9Y573),log2 fold change,bafetinib,-0.225
same,log2 fold change,[3],0.047
KIZ (UniProt Q2M2Z5),log2 fold change,[4],0.268
same,log2 fold change,[1],-0.446
same,log2 fold change,[2],0.196
same,log2 fold change,tipifarnib,0.217
same,log2 fold change,[3],-0.067
same,log2 fold change,vorinostat,0.137
same,log2 fold change,citarinostat,-0.094
same,log2 fold change,[5],0.045
KMT5A (UniProt Q9NQR1),log2 fold change,[4],-0.218
same,log2 fold change,[6],0.069
same,log2 fold change,entinostat,-0.258
same,log2 fold change,vorinostat,0.096
ITPRID2 (UniProt P28290),log2 fold change,[2],-0.032
same,log2 fold change,tipifarnib,-0.056
same,log2 fold change,[7],-0.059
same,log2 fold change,citarinostat,-0.029
same,log2 fold change,[8],-0.208
same,log2 fold change,[5],0.211
LOX (UniProt P28300),log2 fold change,bafetinib,-0.734 (active)
same,log2 fold change,nilotinib,-0.183
same,log2 fold change,[9],0.175
same,log2 fold change,[10],0.12
same,log2 fold change,mubritinib,-0.017
same,log2 fold change,[11],-0.086
same,log2 fold change,silmitasertib,0.187
LRRFIP1 isoform 4 (UniProt Q32MZ4),log2 fold change,[4],-0.046
same,log2 fold change,dasatinib,-0.095
same,log2 fold change,[1],-0.226
same,log2 fold change,[3],0.04
same,log2 fold change,vorinostat,-0.062
same,log2 fold change,[8],-0.019
MAML1 (UniProt Q92585),log2 fold change,[1],0.087
same,log2 fold change,[2],-0.009
same,log2 fold change,[6],0.08
same,log2 fold change,[7],0.088
same,log2 fold change,entinostat,-0.104
same,log2 fold change,[8],0.025
LEPROT (UniProt O15243),log2 fold change,[4],0.03
same,log2 fold change,dasatinib,0.188
same,log2 fold change,[1],-0.193
same,log2 fold change,mubritinib,0.041
same,log2 fold change,[3],-0.161
same,log2 fold change,[11],-0.088
same,log2 fold change,vorinostat,-0.142
same,log2 fold change,citarinostat,0.125
same,log2 fold change,silmitasertib,0.005
same,log2 fold change,[8],0.261
same,log2 fold change,[5],-0.072
IGFBP3 isoform 2 (UniProt P17936),log2 fold change,[4],0.043
same,log2 fold change,dasatinib,-0.001
same,log2 fold change,[1],0.106
same,log2 fold change,tipifarnib,-0.087
same,log2 fold change,[6],0.042
same,log2 fold change,[3],-0.142
same,log2 fold change,[7],-0.043
same,log2 fold change,entinostat,-0.02
same,log2 fold change,vorinostat,0.167
same,log2 fold change,[8],-0.047
LSR isoform 3 (UniProt Q86X29),log2 fold change,dasatinib,-0.074
same,log2 fold change,[1],0.026
same,log2 fold change,tipifarnib,0.101
same,log2 fold change,mubritinib,0.435
same,log2 fold change,[6],-0.531
same,log2 fold change,[11],-0.327
same,log2 fold change,entinostat,-0.134
same,log2 fold change,silmitasertib,0.062
